From PubChem BioAssay
Most compounds without a hit are left out; they make up all but 17% or so of the library.
TGFb SMAD3 inh – blocks TGF-b signaling | HepG2 CAGA-GFP TGF-b/SMAD3 reporter, GFP fluorescence, 18 h; TGF-beta stimulated, 500 pg/mL final | Potency, µM (titrated, usually from 46.1 µM), without a hit: top-dose activity, negative = inhibition, most hits filed as inhibitors | hit rate 1.2% among 410,000; further: on the % scale 0 is the no-effect control and ±100 the full control effect; nearly all actives have a fitted effect of over 65% in size
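HEPG2 CAGA-GFP cells (1000/well, DMEM with 1% FBS) were pre-incubated 2 h at 37 degrees C, given compound by pin tool, then stimulated with TGF-beta at 500 pg/mL final for 18 h before per-cell GFP fluorescence imaging.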
HepG2 tox – kills HepG2 cells in TGF-b inhibitor counter-screen | HepG2 CAGA-GFP viability, ATP luminescence, 18 h | Potency, µM (doses to about 46.1 µM), for inactives: top-dose activity change, negative = cytotoxicity, actives largely listed as cytotoxic | hit rate 0.76% among 410,000 | AID 588856
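HepG2 CAGA-GFP cells (1000/well, DMEM with 1% FBS) received compound, then TGF-beta at 500 pg/mL final, and were incubated 18 hours at 37 degrees C. Viability was read by CellTiter-Glo luminescence. Media-only wells were set as complete cell-killing and DMSO as no toxicity.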
ATXN2 expr inh – ATXN2 expression inhibition; HEK-293 ATXN2-luciferase reporter, luminescence, 24 h; hit rate 0.72% among 360,000; Potency, µM (titrated, usually from 57 µM), without a hit: top-dose activity change, negative = inhibition, hits mostly inhibitors; further: on the % scale 0 is the no-effect control and ±100 the full control effect; nearly all actives have a fitted effect of over 55% in size
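qHTS (up to 57 uM final) was run with 24 h compound exposure of reporter cells at 37 °C. Each well was multiplexed: SteadyGlo luminescence measured ATXN2-luciferase expression after a fluorogenic Gly-Phe-AFC viability readout (25 uM final).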
ATXN viability – viability counter-screen for ATXN expression inhibitors; hit rate 0.49% among 400,000; S2 cells (HEK-293 line with an ATXN2-luciferase reporter) viability, CellTiter-Fluor protease fluorescence, 24 h; AID 651635; Potency, µM (titrated, usually from 56.7 µM), most hits filed as cytotoxic; further: nearly all actives have a fitted effect of over 40% in size
TDP1 cell CPT – growth inhibition of DT40 Tdp1-/-;hTDP1 cells with camptothecin (screen for TDP1 inhibitors). Potency, µM (top dose mostly 46.2 µM), for the others: at the highest dose activity change, negative = growth inhibition, most hits filed as inhibitors. chicken DT40 Tdp1-/-;hTDP1 cells + 20 nM CPT, ATP luminescence, 48 h. hit rate 12% among 420,000; further: on the % scale 0 is the no-effect control and ±100 the full control effect; nearly all actives have a fitted effect of over 55% in size
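Chicken DT40 Tdp1-/- cells stably complemented with human TDP1 were seeded at 400 cells/well in medium containing 20 nM camptothecin, exposed to pin-transferred compounds, and grown at 37 °C for at least 48 hr. Viability was read as ATP luminescence.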
TDP1 cell noCPT – qHTS for Inhibitors of human tyrosyl-DNA phosphodiesterase 1 (TDP1): qHTS in cells in absence of CPT | DT40 Tdp1-/- hTDP1 cells, no CPT, ATP luminescence, 48 h | Potency, µM (highest dose often 46.2 µM), for inactives: top-dose activity change, negative = growth inhibition, hits mostly inhibitors | hit rate 15% among 420,000; further: on the % scale 0 is the no-effect control and ±100 the full control effect; nearly all actives have a fitted effect of over 55% in size
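Chicken DT40 Tdp1-/- cells complemented with human TDP1, screened without camptothecin (DMSO vehicle only), 400 cells/well. Compounds pin-transferred, cells incubated at 37 °C for at least 48 hr. Growth read as ATP-dependent luminescence (CellTiter-Glo, 30 min at RT).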
Numbers without * were called inactive. The call rests on the fitted dose curve; in most records, active means well fitted curve in the direction sought with a large enough effect; inconclusive means small, poorly fitted or top-dose-only effect, or another doubt; inactive means no such curve, though single readings can be large; an effect the other way counts as inactive or inconclusive. Potency means the concentration at half of the fitted maximal effect.

O=C(CSc1ncc2c(n1)-c1cc(Cl)ccc1N(Cc1ccccc1)S2(=O)=O)Nc1ccc(F)cc1F was read as TGFb SMAD3 inh 1%, HepG2 tox -4%, ATXN2 expr inh -7%, ATXN viability inactive, TDP1 cell CPT 18µM* and TDP1 cell noCPT inconclusive.
For Cc1ccc(C)c(C(C)NC(=O)Cc2cccs2)c1 (stereo unspecified) the results were TGFb SMAD3 inh -16%, HepG2 tox -5%, ATXN2 expr inh 6%, ATXN viability inconclusive, TDP1 cell CPT 26% and TDP1 cell noCPT -11%.
`CCC(=O)c1ccc(OCC(=O)Nc2ccc3c(c2)OCCO3)cc1` gave TGFb SMAD3 inh 12%, HepG2 tox -5%, ATXN2 expr inh 25%, ATXN viability inactive, TDP1 cell CPT -19% and TDP1 cell noCPT 12µM*.
Screening Cc1ccc(S(=O)(=O)NCc2cn3c(C)csc3n2)cc1 returned TGFb SMAD3 inh 11%, HepG2 tox -3%, ATXN2 expr inh 3%, ATXN viability inactive, TDP1 cell CPT -5% and TDP1 cell noCPT -22%.
For CCCn1c(SCc2nc3ccccc3s2)n[nH]c1=O the results were TGFb SMAD3 inh 19%, HepG2 tox -28%, ATXN2 expr inh 109%, ATXN viability inactive, TDP1 cell CPT 12% and TDP1 cell noCPT 8%.
For Oc1c(C(Nc2nc3ccccc3s2)c2ccco2)ccc2cccnc12 (stereo unspecified) the results were TGFb SMAD3 inh inconclusive, HepG2 tox -54%, ATXN2 expr inh inconclusive, ATXN viability inconclusive, TDP1 cell CPT 3.7µM* and TDP1 cell noCPT 5.2µM*.
CCc1ccc(NC(=O)CSc2ccnc(=O)[nH]2)cc1 was read as TGFb SMAD3 inh 0%, HepG2 tox 4%, ATXN2 expr inh 37%, ATXN viability inactive, TDP1 cell CPT 5% and TDP1 cell noCPT -19%.
Screening CCOc1ccccc1N(C)C(=O)c1nn(-c2ccc(C)cc2)c(=O)c2c1c1ccccc1n2C returned TGFb SMAD3 inh -22%, HepG2 tox -11%, ATXN2 expr inh 2%, ATXN viability inactive, TDP1 cell CPT -6% and TDP1 cell noCPT -13%.
For COc1ccc2c(c1)c(C1=C(c3c[nH]c4ccccc34)C(=O)NC1=O)cn2CCCN(C)C the results were ATXN2 expr inh 22µM*.
For COc1ccccc1NC(=O)CN(c1ccccc1)S(=O)(=O)c1ccccc1 the results were TGFb SMAD3 inh 0%, HepG2 tox -13%, ATXN2 expr inh -8%, ATXN viability inactive, TDP1 cell CPT -20% and TDP1 cell noCPT -24%.
Screening Cc1nc2c(C)cccc2cc1C(=O)N/N=C/c1ccc(O)cc1 returned TGFb SMAD3 inh -27%, HepG2 tox 0%, ATXN2 expr inh 1%, ATXN viability inactive, TDP1 cell CPT 29µM* and TDP1 cell noCPT inconclusive.
For COc1cc(C(=O)NCC(c2ccc(N(C)C)cc2)N2CCCC2)cc(OC)c1OC (stereo unspecified) the results were TGFb SMAD3 inh -14%, HepG2 tox -23%, TDP1 cell CPT 18µM* and TDP1 cell noCPT inconclusive.
`CCn1c(SCC(=O)Nc2nccs2)nnc1-c1ccc(S(=O)(=O)N2CCCCCC2)cc1` gave TGFb SMAD3 inh 10%, HepG2 tox -3%, ATXN2 expr inh 1%, ATXN viability inactive, TDP1 cell CPT 16µM* and TDP1 cell noCPT 18µM*.
`CN(C(=O)CN1C(=O)S/C(=C\c2ccccc2)C1=O)C1CCS(=O)(=O)C1` (stereo unspecified) gave TGFb SMAD3 inh 10%, HepG2 tox 4%, ATXN viability inactive, TDP1 cell CPT 16% and TDP1 cell noCPT -4%.
Screening COc1ccc(-c2nc3scc(CCNS(=O)(=O)c4ccc(F)cc4F)n3n2)cc1OC returned TGFb SMAD3 inh 0%, HepG2 tox 0%, TDP1 cell CPT inconclusive and TDP1 cell noCPT 18µM*.
Screening Cc1ccc(S(=O)(=O)NCc2ccc(C(=O)N3CCN(c4ccccn4)CC3)cc2)cc1 returned TGFb SMAD3 inh -23%, HepG2 tox -19%, ATXN2 expr inh -14%, ATXN viability inactive, TDP1 cell CPT inconclusive and TDP1 cell noCPT inconclusive.
For Cc1ccccc1OCC(=O)NCC(C)NC(=O)COc1ccccc1C (stereo unspecified) the results were TGFb SMAD3 inh 4%, HepG2 tox -18%, TDP1 cell CPT -9% and TDP1 cell noCPT -23%.
`O=C(c1c(F)cccc1F)N1CCCC(c2nc(-c3ccc(F)cc3)no2)C1` (stereo unspecified) gave TGFb SMAD3 inh inconclusive, HepG2 tox -54%, ATXN2 expr inh -22%, ATXN viability inactive, TDP1 cell CPT 23µM* and TDP1 cell noCPT 16µM*.
Screening O=C(NCc1cccc2[nH]ccc12)C1CCC(=O)N(CCc2ccccc2)C1 (stereo unspecified) returned TGFb SMAD3 inh -4%, HepG2 tox -16%, ATXN2 expr inh 25%, ATXN viability inactive, TDP1 cell CPT 9% and TDP1 cell noCPT 5%.
CCOc1ccc(NC(=O)c2oc3ccccc3c2NC(=O)Cc2ccc(OC)c(OC)c2)cc1 was read as TGFb SMAD3 inh -39%, HepG2 tox -20%, ATXN2 expr inh 46%, ATXN viability inactive, TDP1 cell CPT inconclusive and TDP1 cell noCPT inconclusive.
`CCSc1nc2ccccc2n1C(=O)/C=C\c1ccc(OC)c(OC)c1` gave TGFb SMAD3 inh -27%, HepG2 tox -3%, ATXN2 expr inh 13µM*, ATXN viability inconclusive, TDP1 cell CPT 4.6µM* and TDP1 cell noCPT 5.2µM*.
For CC[n+]1c(/C=C2\Sc3ccccc3N2C)ccc2cccc(C)c21 the results were TGFb SMAD3 inh 33%, HepG2 tox -41%, ATXN2 expr inh inconclusive, ATXN viability inconclusive, TDP1 cell CPT 0.52µM* and TDP1 cell noCPT 0.52µM*.
Screening CCOC(=O)c1[nH]c2ccc(Br)cc2c1NC(=O)CCN1CCC(C(=O)OCC)CC1 returned TGFb SMAD3 inh 0%, HepG2 tox 0%, ATXN2 expr inh 0%, ATXN viability inactive, TDP1 cell CPT 21µM* and TDP1 cell noCPT 16µM*.
